Source: ChEMBL document CHEMBL3433997, “St. Jude Leishmania screening dataset” (2016)

Experiments:
Type in all cases: functional
[1] = molecular target: Solute carrier family 2, facilitated glucose transporter member 1 (Homo sapiens) (UniProt P11166); experiment: ST_JUDE_LEISH: Cytotoxicity at 2uM final concentration against transgenic Leishmania Mexicana promastigotes LmGLUT1 that are glucose transport deficient and complemented with the human glucose transporter GLUT1. Activity is measured by DNA content using SYBR green in vitro
Chain of Solute carrier family 2, facilitated glucose transporter member 1 (Homo sapiens) (P11166 whole entry): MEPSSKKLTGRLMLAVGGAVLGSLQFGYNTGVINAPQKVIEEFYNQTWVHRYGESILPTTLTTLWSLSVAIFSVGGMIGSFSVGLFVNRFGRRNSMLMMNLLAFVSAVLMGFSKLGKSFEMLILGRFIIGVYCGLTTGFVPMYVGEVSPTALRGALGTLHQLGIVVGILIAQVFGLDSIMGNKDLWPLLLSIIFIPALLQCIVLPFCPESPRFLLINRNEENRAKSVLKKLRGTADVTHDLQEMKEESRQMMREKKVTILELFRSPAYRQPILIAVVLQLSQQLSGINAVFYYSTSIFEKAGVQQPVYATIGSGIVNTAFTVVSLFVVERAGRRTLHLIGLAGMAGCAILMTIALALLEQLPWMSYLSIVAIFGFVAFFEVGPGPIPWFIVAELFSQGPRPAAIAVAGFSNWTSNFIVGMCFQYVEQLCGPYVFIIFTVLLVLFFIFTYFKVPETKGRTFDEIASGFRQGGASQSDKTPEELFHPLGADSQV

[2] = molecular target: Hexose transporter 1 (Plasmodium falciparum) (UniProt O97467); experiment: ST_JUDE_LEISH: Cytotoxicity at 2uM final concentration against transgenic Leishmania Mexicana promastigotes LmPfHT that are glucose transport deficient and complemented with the Plasmodium falciparum hexose transporter. Activity is measured by DNA content using SYBR green in vitro
[3] = molecular target: Glucose transporter (Leishmania mexicana) (UniProt O61059); experiment: ST_JUDE_LEISH: Cytotoxicity at 2uM final concentration against transgenic Leishmania Mexicana promastigotes LmGT2 that are glucose transport deficient and complemented with the L. Mexicana glucose transporter 2. Activity is measured by DNA content using SYBR green in vitro

Structure (SMILES) | inhibition [1] [%] | inhibition [2] [%] | inhibition [3] [%]
COc1ccc(CNc2nc(NCc3ccccc3)c3cc(OC)c(OC)cc3n2)cc1OC | 4.35 | 5.92 | 0.89
Cc1ccc(NC(=O)Nc2ccc(Cl)c(C(F)(F)F)c2)cc1-c1ccc(C(=O)NCCN2CCOCC2)cc1 | 8.1 | 5.32 | 5.24
CC(=O)N(C)c1cccc(C(=O)Nc2cccc(-c3cccc(-c4nc5cccc(C)c5[nH]4)c3)c2)c1 | 13.3 | 3.96 | 11.4
COc1c(C2CCN(CCCCNC(=O)c3cc(-c4ccc(Cl)cc4)sc3C)CC2)ccc2c1CCCC2 | 0.21 | 2.22 | -2.53
